Screening data from PubChem BioAssay.
Sampled rows, rich in hits. Any-hit rate of the full collection: about 2.9%.
MEKK2 WT-MEK5 – modulators of MEK5 binding to wildtype MEKK2, primary screen, biochemical, multiplex bead flow cytometry, Alexa488-MEK5 | Alexa488-MEK5 binding to MEKK2 WT; actives lie on both sides | actives 1.1% (n = 290,000) | Mitogen-activated protein kinase kinase kinase 2 (Homo sapiens), Q9Y2U5 | binding response (% of control), % at 10 µM | AID 1531, 2009; in the data active = binding response below about 67% or above about 130%
Beta2AR agonist – beta2AR agonists driving receptor internalization, primary screen, cell-based, FAP fluorogen, flow cytometry | AID 504454, 2011 | Beta-2 adrenergic receptor (Homo sapiens), P07550 | actives 0.43% (n = 340,000) | response, % (test concentration not listed) | Am2.2-beta2AR cells;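 active = response above a set limit, near 3 SD of response in nonfluorescent compounds, cut at about 42% in these data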
MEKK2mut PB1 HTS – MEK5 binding signal on mutant MEKK2 PB1, primary screen, biochemical, multiplex bead flow cytometry, Alexa488-MEK5 | Alexa488-MEK5 binding to MEKK2 mutant | actives 0.35% (n = 290,000) | percent response, % at 10 µM; in the data active = percent response above about 24%, passing the limit was not always enough
MEKK3 PB1 HTS – modulators of MEKK3-MEK5 PB1 binding, primary screen, biochemical, wildtype MEKK3, multiplex bead flow cytometry, Alexa488-MEK5; Mitogen-activated protein kinase kinase kinase 3 (Homo sapiens), Q99759; bead-based flow cytometry, Alexa488-MEK5 binding to MEKK3; actives lie on both sides; 0 = blocked by unlabeled MEK5, 100 = vehicle; binding response (% of control), % at 10 µM; actives 1.4% (n = 290,000); AID 1529, 2009;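 active = binding response more than 3 SD above or below the average of its plate-row segment, actives on both sides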;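 note: Alexa488 bead fluorescence after subtracting the streptavidin-only scavenger bead signal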
GRK2 inh – compounds blocking aptamer binding on GRK2 – biochemical, human GRK2, bead flow cytometry, HTS, primary screen | Beta-adrenergic receptor kinase 1 (Homo sapiens), P25098 | FAM-aptamer displacement from GRK2 | inhibition of aptamer binding, % at 10 µM | actives 0.59% (n = 330,000) | AID 488847, 2010;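 active = inhibition of aptamer binding above 40%, roughly 3 SD of noise, on plates passing a quality check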;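 note: median bead fluorescence of bound FAM aptamer so fluorescent compounds give negative values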
Target sequence (P25098 whole entry, looked up): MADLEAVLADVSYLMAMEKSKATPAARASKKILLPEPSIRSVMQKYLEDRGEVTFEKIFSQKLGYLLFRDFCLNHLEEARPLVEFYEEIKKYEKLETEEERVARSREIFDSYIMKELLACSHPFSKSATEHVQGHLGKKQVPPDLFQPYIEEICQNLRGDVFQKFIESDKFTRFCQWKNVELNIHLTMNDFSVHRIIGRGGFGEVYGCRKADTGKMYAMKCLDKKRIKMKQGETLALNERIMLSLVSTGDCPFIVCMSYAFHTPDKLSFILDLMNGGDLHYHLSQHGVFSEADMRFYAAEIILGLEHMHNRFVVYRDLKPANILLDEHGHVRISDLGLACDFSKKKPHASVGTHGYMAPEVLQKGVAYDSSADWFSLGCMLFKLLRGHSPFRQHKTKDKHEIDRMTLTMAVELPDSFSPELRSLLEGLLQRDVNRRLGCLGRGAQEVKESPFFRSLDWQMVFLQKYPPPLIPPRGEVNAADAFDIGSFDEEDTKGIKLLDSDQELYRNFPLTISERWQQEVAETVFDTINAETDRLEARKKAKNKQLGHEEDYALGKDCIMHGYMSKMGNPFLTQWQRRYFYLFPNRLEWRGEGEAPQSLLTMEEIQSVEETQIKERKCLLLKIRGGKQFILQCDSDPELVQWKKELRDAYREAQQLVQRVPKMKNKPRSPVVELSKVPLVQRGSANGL
MEKK2wt confirm – modulators of MEK5 binding to wildtype MEKK2, confirmation, biochemical, single concentration, multiplex bead flow cytometry; shares compounds with MEKK3 PB1 HTS; Alexa488-MEK5 binding to MEKK2 WT; actives lie on both sides; binding response (% of control), % at 10 µM; actives 2.4% (n = 5,900); in the data active = binding response below about 16% or above about 210%; inactive = in between
MEKK2mut confirm – mutant MEKK2 PB1-MEK5 binding signal retest – biochemical, single concentration, multiplex bead flow cytometry, confirmation. percent response, % at 10 µM. AID 1893, 2009. Alexa488-MEK5 binding to MEKK2 mutant. actives 2% (n = 5,900). shares compounds with MEKK3 PB1 HTS; in the data active = percent response mostly above about 71%, no sharp cut-off; inactive = mostly below about 38%;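 note: higher means compound restores mutant binding toward wildtype level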
MEKK3 confirm – MEKK3 wild-type PB1 binding to MEK5, inhibitors, confirmation, biochemical, bead multiplex flow cytometry, single concentration, wildtype | shares compounds with MEKK3 PB1 HTS | Alexa488-MEK5 binding to MEKK3; active compounds read low | binding response (% of control), % at 10 µM | actives 1.8% (n = 5,900) | AID 1894, 2009;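 active = binding response below 72% of control, or above a set upper limit, though filed actives all read lower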;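 note: 100% = DMSO only wells and 0% = binding blocked by excess unlabeled MEK5; lower values mean stronger disruption of MEK5 binding to MEKK3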
Numbers without * were called inactive; [ ] = remark or other dose.

O=C(c1ccc(OCCN2CCCCC2)cc1)c1c(-c2ccc(O)cc2)sc2cc(O)ccc12 was read as MEKK2 WT-MEK5 201*, Beta2AR agonist 14, MEKK2mut PB1 HTS 28*, MEKK3 PB1 HTS 111, GRK2 inh 0, MEKK2wt confirm 143, MEKK2mut confirm 33 and MEKK3 confirm 94.
Screening Cc1cc(Cn2nc(-c3ccccc3)cc2C(=O)NCC2CC2)on1 returned Beta2AR agonist 5 and GRK2 inh 1.
O=C(Nc1ccc(F)cc1)OCCN1CCN(Cc2ccccc2)CCC1=O was read as MEKK2 WT-MEK5 2.0*[inhibitor], Beta2AR agonist -4, MEKK2mut PB1 HTS -2, MEKK3 PB1 HTS 2.0*[inhibitor], GRK2 inh 0, MEKK2wt confirm 103, MEKK2mut confirm -3 and MEKK3 confirm 100.
For COc1ccccc1CNC(=O)CSc1nnc2c(Cl)cc(C(F)(F)F)cn12 the results were MEKK2 WT-MEK5 109, Beta2AR agonist -15, MEKK2mut PB1 HTS 1, MEKK3 PB1 HTS 137*, GRK2 inh 6, MEKK2wt confirm 109, MEKK2mut confirm 5 and MEKK3 confirm 109.
`CC1CCC(NC(=O)COC(=O)c2ccco2)CC1` (configuration not stated) gave Beta2AR agonist 3 and GRK2 inh 0.
`Cc1ccc(S(=O)(=O)n2cc(CO)c3ccccc32)cc1` gave Beta2AR agonist -6.
Screening O=C(Nc1ccc2c(c1)CCC2)c1ccccc1F returned MEKK2 WT-MEK5 103, Beta2AR agonist 31, MEKK2mut PB1 HTS 0, MEKK3 PB1 HTS 135*, GRK2 inh 0, MEKK2wt confirm 104, MEKK2mut confirm 4 and MEKK3 confirm 104.
Screening Cc1cc(Cl)ccc1OCC(=O)Nc1cccc(S(=O)(=O)N2CCCC2)c1 returned Beta2AR agonist 3 and GRK2 inh 2.
`Cn1cc(S(=O)(=O)N2CCN(c3cccc(Cl)c3)CC2)c(=O)n(C)c1=O` gave MEKK2 WT-MEK5 132, Beta2AR agonist 5, MEKK2mut PB1 HTS 29, MEKK3 PB1 HTS 129*, GRK2 inh 0, MEKK2wt confirm 109, MEKK2mut confirm 10 and MEKK3 confirm 103.
For CCCCN1CCc2c1nc1ccc(Br)cc1c2N the results were MEKK2 WT-MEK5 147*, Beta2AR agonist 20, MEKK2mut PB1 HTS 17, MEKK3 PB1 HTS 106, GRK2 inh 0, MEKK2wt confirm 148, MEKK2mut confirm 27 and MEKK3 confirm 110.
For CN(C)c1ccc(/C=N/NC(=S)NCc2ccccc2)cc1 the results were MEKK2 WT-MEK5 105, Beta2AR agonist -15, MEKK2mut PB1 HTS 0, MEKK3 PB1 HTS 108 and GRK2 inh 4.
COc1ccc(C2NCCc3c2[nH]c2ccccc32)cc1COc1ccc(F)cc1 (configuration not stated) was read as MEKK2 WT-MEK5 140*, Beta2AR agonist 15, MEKK2mut PB1 HTS 2, MEKK3 PB1 HTS 62*[inhibitor], GRK2 inh 0, MEKK2wt confirm 205, MEKK2mut confirm 69 and MEKK3 confirm 114.
For CCN(c1ccccc1)S(=O)(=O)c1ccc(Cl)c(C(=O)NC2CCN(Cc3ccccc3)CC2)c1 the results were Beta2AR agonist -2.
Screening CC1(C)CC(CC(=O)Nc2ccccc2[N+](=O)[O-])C(=O)O1 (configuration not stated) returned MEKK2 WT-MEK5 109, Beta2AR agonist -8, MEKK2mut PB1 HTS 0, MEKK3 PB1 HTS 147*, GRK2 inh 0, MEKK2wt confirm 108, MEKK2mut confirm 2 and MEKK3 confirm 104.
For Cc1cccc2cc(CN(Cc3ccccc3)C(=O)N(C)C)c(=O)[nH]c12 the results were MEKK2 WT-MEK5 126, Beta2AR agonist -11, MEKK2mut PB1 HTS 6, MEKK3 PB1 HTS 127*, GRK2 inh 3, MEKK2wt confirm 96, MEKK2mut confirm -8 and MEKK3 confirm 96.
Screening CCOC(=O)c1c(NC(=O)CSc2nc3ccccc3[nH]2)sc2c1CC(C)(C)NC2(C)C returned Beta2AR agonist 22 and GRK2 inh 0.
COc1ccc(N2CCN(C(=O)CSc3nnc4c(C)cc5ccc(C)c(C)c5n34)CC2)cc1 was read as MEKK2 WT-MEK5 51, Beta2AR agonist -4, MEKK2mut PB1 HTS -21, MEKK3 PB1 HTS 36*[inhibitor], GRK2 inh 7, MEKK2wt confirm 98, MEKK2mut confirm -2 and MEKK3 confirm 96.
For COc1cccc(/C=N/NC(=O)CCc2c(C)n[nH]c2C)c1O the results were MEKK2 WT-MEK5 97, Beta2AR agonist 3, MEKK2mut PB1 HTS 11, MEKK3 PB1 HTS 99 and GRK2 inh 3.
Screening COc1ccc(-c2ccnc3c(Br)c(C)nn23)cc1 returned Beta2AR agonist -2 and GRK2 inh 5.
N#Cc1c(NC(=O)CSc2nc(N)cc(=O)[nH]2)sc2c1CCCC2 was read as MEKK2 WT-MEK5 2.0*[inhibitor], Beta2AR agonist -3, MEKK2mut PB1 HTS -13, MEKK3 PB1 HTS 1.0*[inhibitor], GRK2 inh 3, MEKK2wt confirm 95, MEKK2mut confirm 1 and MEKK3 confirm 101.
For O=C(CN1C(=O)c2cccc3cccc1c23)N1CCN(c2ccc(F)cc2)CC1 the results were MEKK2 WT-MEK5 107, Beta2AR agonist 4, MEKK2mut PB1 HTS 2, MEKK3 PB1 HTS 106 and GRK2 inh 1.
Cc1ccc(N(CC(N)=O)C2SC(=O)N(C)C2=O)cc1 (configuration not stated) was read as MEKK2 WT-MEK5 125, Beta2AR agonist -3, MEKK2mut PB1 HTS 5, MEKK3 PB1 HTS 126*, GRK2 inh 1, MEKK2wt confirm 102, MEKK2mut confirm -5 and MEKK3 confirm 98.
